Among all 350,000 compounds or so, about 31,000 (8.9%) were called active. Where a call stands in place of a potency, no number is given. About 15% were inconclusive and are not listed. The call rests on the fitted dose curve; in most records, active means well fitted inhibition curve with a large enough effect; inconclusive means small, poorly fitted or top-dose-only effect; inactive means no such curve, though single readings can be large or run the other way. The sample as a whole holds a higher share of actives than the screen did.
The compounds below were run against Histone-lysine N-methyltransferase EHMT2 (Homo sapiens) (UniProt Q96KQ7) (assay: qHTS Assay for Inhibitors of Histone Lysine Methyltransferase G9a). Details: G9a H3K9 monomethylation, AlphaScreen, 2 h; series mostly up to 59 µM.
Summary of the method: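 Signal arises when biotinylated H3K9 peptide, once monomethylated, bridges streptavidin donor and antibody-captured acceptor beads. Enzyme at 20 nM was preincubated 15 min with test compounds; peptide 500 nM and SAM 20 uM then reacted for 2 h.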
Further: nearly all actives have a fitted effect of over 75% in size.
Potency means the concentration at half of the fitted maximal effect.

Histone-lysine N-methyltransferase EHMT2 (Homo sapiens), sequence (Q96KQ7 913-1193 limits assumed): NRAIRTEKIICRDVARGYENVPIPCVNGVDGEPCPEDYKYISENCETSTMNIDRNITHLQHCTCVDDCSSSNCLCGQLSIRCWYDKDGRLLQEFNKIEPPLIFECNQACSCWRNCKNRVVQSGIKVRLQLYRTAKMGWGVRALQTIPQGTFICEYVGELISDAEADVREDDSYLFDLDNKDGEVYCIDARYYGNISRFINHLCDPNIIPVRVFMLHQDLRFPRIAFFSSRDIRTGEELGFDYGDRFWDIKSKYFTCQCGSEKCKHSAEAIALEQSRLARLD

Row | Compound | Potency | activity, negative = inhibition
1 | O=C(Nc1cc2ccccc2oc1=O)C1CCCCC1 | inactive | –
2 | Cc1ccc2oc(C(=O)N3CCN(C)C[C@@H]3C(C)C)c(C)c2c1 | inactive | –
3 | Cc1cc(C)c[n+](-c2nc3ccccc3nc2[N-]S(=O)(=O)c2cccs2)c1 | inactive | –
4 | O=C1c2oc3ccccc3c(=O)c2C(c2cccc(O)c2)N1c1ccccn1 (configuration not stated) | – | 4.82% [at 102 µM] (inactive)
5 | CC(C)Oc1ccc(S(=O)(=O)N2CCOCC2)cc1NC(=O)C1CCCC1 | inactive | –
6 | Cc1csc(NC(=O)C2CCN(S(=O)(=O)c3ccccc3)CC2)n1 | – | -7.29% [at 102 µM] (inactive)
7 | CCOC(=O)C1CCN(c2csc3ccc(C)cc3c2=O)CC1 | inactive | –
8 | CC(C)CN(C(=O)CSc1nncn1C)C1CCS(=O)(=O)C1 (configuration not stated) | – | 7.97% [at 2.33 µM] (inactive)
9 | O=C(/C=C/c1ccc(Cl)c([N+](=O)[O-])c1)c1cccnc1 | 39.8 µM (active) | –
10 | CC(NC(=O)c1ccc(S(=O)(=O)Nc2ccccc2)cc1)c1ccc(S(N)(=O)=O)cc1 (configuration not stated) | inactive | –
11 | O=C(c1ccc(OC2CCN(Cc3ccccn3)CC2)cc1)N1CCCCCC1 | inactive | –
12 | Cc1cc(C)nc(N/N=C/c2ccc([N+](=O)[O-])o2)n1 | inactive | –
13 | Cc1nc2nc(SCC(=O)NC3CCC(C)CC3)nn2c(C)c1Cc1ccccc1Cl (configuration not stated) | inactive | –
14 | CC(=O)c1c(N)n(C)c(=O)n(C)c1=O | inactive | –
15 | CC(C)Cc1nnc(NC(=O)CCc2ccccc2)s1 | 35.5 µM (active) | –
16 | CCCC(=O)Nc1ccc(C(=O)NCCCn2ccnc2)cc1 | inactive | –
17 | COc1ccc(C)cc1N(CC(=O)N1CCC(C)CC1)S(=O)(=O)c1ccc(C)cc1 | inactive | –
18 | NC(=O)C1CCN(C2OC(=O)c3ccccc32)CC1 (configuration not stated) | – | -5.82% [at 102 µM] (inactive)
19 | CC(=O)c1ccc(Cc2ncc(C(F)(F)F)cc2Cl)s1 | inactive | –
20 | O=C(NCCc1ccc(Cl)cc1)c1ccc2nc(CCc3ccccc3)oc2c1 | inactive | –
21 | O=C(Cc1cccs1)Nc1cccc(-c2nc3ccccc3[nH]2)c1 | inactive | –
22 | Cc1cccc(OCC(=O)Nc2ccc(NC(=O)c3ccco3)c(C)c2)c1 | – | 0.639% [at 12.7 µM] (inactive)
23 | COC(=O)C(CC(=O)Nc1cc(C)ccc1C)Nc1ccccc1OC (configuration not stated) | – | -11.9% [at 2.33 µM] (inactive)

Row | Compound | Potency | activity, negative = inhibition
24 | C#CCOCCOCCOCCNc1nc(N2CCN(C(=O)CCCCCCCCCCNC(=O)[C@H]([C@@H](C)CC)n3cc(CCCCN=C(N)N)nn3)CC2)nc(N2CCN(C(=O)CCCCCCCCCCNC(=O)[C@H](CO)n3cc(CCCSC)nn3)CC2)n1 | – | 10.6% [at 2.33 µM] (inactive)
25 | Cc1ccc(NS(=O)(=O)c2cccs2)cc1S(=O)(=O)N1CCCCCC1 | inactive | –
26 | Cc1ccc(NC(=O)c2ccc(CN3CC(=O)N4CCCCC4C3=O)cc2)c(Cl)c1 (configuration not stated) | inactive | –
27 | O=C(CCCn1c(SCC(=O)c2ccc(F)cc2)nc2ccccc2c1=O)NCc1ccco1 | – | 3.76% [at 102 µM] (inactive)
28 | Cc1nnc(SCC(=O)Nn2cnnc2)s1 | inactive | –
29 | O=c1c2ccccc2cnn1Cc1n[nH]c(=S)n1-c1ccccc1F | 31.6 µM (active) | –
30 | O=S(=O)(Nc1cccc(-c2ccc(N3CCOCC3)nn2)c1)c1ccc(Cl)c(Cl)c1 | inactive | –
31 | COc1cc(OC)cc(C(=O)NCCc2csc3nc(-c4ccccc4F)nn23)c1 | inactive | –
32 | O=c1onc(-c2cccs2)n1Cc1ccccc1 | – | 1.14% [at 12.7 µM] (inactive)
33 | COc1ccc(CNC(=O)C2=Cc3cccc(OC)c3OC2)cc1OC | inactive | –
34 | COc1cc(C(=O)N2CCN(C)CC2)cc(OC)c1OC | inactive | –
35 | Cc1sc2nc(SCCO)n(-c3ccccc3)c(=O)c2c1C | inactive | –
36 | COc1ccc(CCNC(=O)COC(=O)c2cc(=O)c3ccccc3o2)cc1 | – | 21.3% [at 12.7 µM] (inactive)
37 | CCc1ccc(NC(=O)C(=O)NNC(=O)c2cccs2)cc1 | inactive | –
38 | Cc1ccc(-n2c3nc(=O)[nH]c(=O)c-3cc3c(Cl)cccc32)cc1 | inactive | –
39 | COc1ccc(N2C(=O)C3CCCN3C2c2cccc(OC)c2)cc1 (configuration not stated) | inactive | –
40 | COc1ccc2cc(-c3nc(Cl)c4c5c(sc4n3)CC(C)CC5)c(=O)oc2c1 (configuration not stated) | inactive | –
41 | C=C1c2cc(CC)ccc2NC(=O)N1c1ccc(C)cc1 | 11.2 µM (active) | –
42 | COc1cc(C(=O)N2CCC(c3ccncc3)CC2)cc(OC)c1OC | inactive | –
43 | COc1ccc2c(c1)c(=O)c(S(=O)(=O)c1ccc(F)cc1)cn2CC(=O)Nc1ccc(C)cc1C | inactive | –
44 | COCCNC(=O)c1ccc2c(c1)N(Cc1cccc(Cl)c1)C(=O)c1ccccc1S2(=O)=O | inactive | –
45 | COc1ccc(OC)c(CNC(=O)c2c3c(nc4ccccc24)C(=O)N(C2CCCCC2)C3)c1 | inactive | –
46 | CCOc1cc(C(=O)O)ccc1OCCOc1ccccc1 | inactive | –

Row | Compound | Potency | activity, negative = inhibition
47 | CCc1ccc(CNC(=O)C2CCN(c3nnc(C)c4c(C)n(-c5ccc(C)cc5)nc34)CC2)cc1 | inactive | –
48 | Cc1ccc(S(=O)(=O)CCC(=O)OCC(=O)N(C)C2CCS(=O)(=O)C2)cc1 (configuration not stated) | inactive | –
49 | O=C(O)C1CCCN1S(=O)(=O)c1ccc(Br)cc1 (configuration not stated) | – | -11.1% [at 0.501 µM] (inactive)
50 | Cc1cc2c(cc1C)N(C(=O)CN1C(=O)c3ccccc3C1=O)C(C)(C)c1ssc(=S)c1-2 | 28.2 µM (active) | –
51 | O=C(Nc1ccc2nc(SCCOc3ccccc3)sc2c1)c1ccco1 | inactive | –
52 | COc1ccc(C(=O)CCc2ccccc2O)c(OC)c1 | – | 13.6% [at 102 µM] (inactive)
53 | COc1ccc(N(C)C(=O)C2CCN(S(=O)(=O)c3cc(Br)cc4c3N(C(C)=O)CC4)CC2)cc1 | inactive | –
54 | COc1cc(CNC(=O)c2cc3n(n2)CCCN(Cc2cccc(F)c2)C3=O)cc(OC)c1OC | inactive | –
55 | Cc1ccccc1CCNC(=O)C1CCN(c2nc3ccccc3nc2C(F)(F)F)CC1 | inactive | –
56 | COc1ccc(C(=O)N(Cc2ccc(N(C)C)cc2)C2CCS(=O)(=O)C2)cc1 (configuration not stated) | inactive | –
57 | COc1ccccc1-c1nnc(SCC(N)=O)o1 | inactive | –
58 | O=C(COc1ccccc1[N+](=O)[O-])NC1CC1 | inactive | –
59 | CCn1nnnc1SCC(=O)Nc1ccc(N(C)C)cc1 | 28.2 µM (active) | –
60 | CCN1C(=O)c2ccccc2Sc2ccc(NC(=O)Cc3ccc(OC)cc3)cc21 | inactive | –
61 | COc1ccc(Cc2nnc(SCC(=O)Nc3ccc(C)c(C)c3)o2)cc1OC | inactive | –
62 | O=C(CCN1C(=O)C2CCCCC2C1=O)Nc1ccc(OC(F)F)cc1 (configuration not stated) | inactive | –
63 | CCOC(=O)C(C)n1cnc2c(nnn2-c2cccc(OC)c2)c1=O (configuration not stated) | – | 24% [at 102 µM] (inactive)
64 | CCOc1cc(/C=C/c2nc3ccccc3c(=O)[nH]2)cc(Br)c1OC | 50.1 µM (active) | –
65 | CCn1cc(NC(=O)Nc2ccc(OC)c(OC)c2)c(C(N)=O)n1 | 25.1 µM (active) | –
66 | Cc1ccc(NC(=S)Nc2ncccc2C)c(C)c1 | 31.6 µM (active) | –
67 | Cc1c(C(=O)OCC(=O)N2CCCC2=O)oc2ccccc12 | inactive | –
68 | Cc1ccc(NC(=O)CN2C(=O)C(c3ccc(F)cc3)=NC23CCCCCC3)c(C)c1 | inactive | –
69 | CC1Cc2cc(S(=O)(=O)CCC(=O)Nc3ccc(F)c(Cl)c3)ccc2N1C(=O)C1CC1 (configuration not stated) | inactive | –

Row | Compound | Potency | activity, negative = inhibition
70 | CCc1ccc(NC(=O)N2CCc3ccccc3C2)cc1 | inactive | –
71 | COc1ccc2c(CC(=O)Nc3nnc(C4CC4)s3)coc2c1 | inactive | –
72 | C#CCOCCOCCOCCNc1nc(N2CCN(C(=O)[C@H](C(C)C)n3cc(CCO)nn3)CC2)nc(N2CCN(C(=O)[C@H](C(C)C)n3cc(CCO)nn3)CC2)n1 | 44.7 µM (active) | –
73 | CCCc1nnc(NC(=O)CCC(=O)NC2CC2)s1 | inactive | –
74 | O=C(Nc1ccccc1)OCc1cc(-c2ccc(Cl)cc2)on1 | inactive | –
75 | CCCC(=O)NC(=S)Nc1ccc(CN2CCOCC2)cc1 | inactive | –
76 | COc1cnc(-c2ccccn2)nc1Oc1ccc(C(C)(C)C)cc1 | – | 16.9% [at 102 µM] (inactive)
77 | CCOc1ccc(-c2nonc2NC(=O)c2oc3ccc(C)cc3c2C)cc1OCC | inactive | –
78 | Cc1cc(C)n2nc(C(=O)N3CCN(Cc4ccc5c(c4)OCO5)CC3)nc2n1 | inactive | –
79 | O=C(Nc1cccnc1)c1cc([N+](=O)[O-])ccc1Cl | – | -28.5% [at 102 µM] (inactive)
80 | Clc1ccc(C(Cn2ccnc2)OCc2ccsc2Cl)c(Cl)c1 (configuration not stated) | – | -28.9% [at 12.7 µM] (inactive)
81 | C=CCn1c(SCC(=O)NCc2ccccc2)nnc1-c1cc(Br)ccc1O | 10 µM (active) | –
82 | O=c1n(Cc2cccc(C(F)(F)F)c2)c2ccccc2c2nc(-c3ccccc3)nn12 | inactive | –
83 | COc1ccc2c(c1)N(C)/C(=C1/SC(=S)N(NC(C)=O)C1=O)S2 | 70.8 µM (active) | –
84 | O=C1NC(=O)C2C1C(c1ccc([N+](=O)[O-])cc1)=NN2Cc1ccccc1 (configuration not stated) | 50.1 µM (active) | –
85 | CC(C)OCCCNc1nc2c(c(=O)n(Cc3ccccc3F)c(=O)n2C)n1C | 22.4 µM (active) | –
86 | COC(=O)c1ccc(NCC(=O)c2ccccc2)cc1 | 50.1 µM (active) | –
87 | Cc1ccccc1NC(=O)Cn1c(=O)n(CCCCC(=O)NCc2ccccc2Cl)c(=O)c2ccccc21 | inactive | –
88 | Cc1nc(SCCOc2ccc(Cl)cc2)[nH]c(=O)c1Cc1ccccc1 | inactive | –
89 | Cc1ccc(/C=C2\SC(=S)N(CCC(=O)Nc3ccc(O)cc3)C2=O)cc1 | – | 9.57% [at 102 µM] (inactive)
90 | CCc1c(C)sc(NC(=O)c2cccs2)c1C(N)=O | 11.2 µM (active) | –
91 | Cc1ccc(Cl)cc1NC(=O)C(C)n1nnc2sc(-c3ccccc3)cc2c1=O (configuration not stated) | 1.12 µM (active) | –
92 | O=C(/C=C/c1ccc(Cl)cc1Cl)c1cccnc1 | 8.91 µM (active) | –

Reference: PubChem BioAssay AID504332 (National Center for Advancing Translational Sciences (NCATS), 2011)
